Test results taken from ChEMBL document CHEMBL4513141, “CO-ADD screening of NIH (USA) - Clinical Collection” (2021).
Entries with a potency or affinity are not part of this list.

Tests used:
Staphylococcus aureus = settings: Concentration 20 uM; ASSAY_TEST Inhibition of Bacterial Growth; detection method Absorption (OD600); MEDIA CAMHB; plate type 384well; NBS; CORNING #3640; time 18 hr
Escherichia coli = settings: Concentration 20 uM; ASSAY_TEST Inhibition of Bacterial Growth; detection method Absorption (OD600); MEDIA CAMHB; plate type 384well; NBS; CORNING #3640; time 18 hr

**Q.** `CC[C@@H]1C(=O)OC[C@@H]1Cc1cncn1C.Cl` [PILOCARPINE HYDROCHLORIDE] was tested. Which Inhibition (Staphylococcus aureus) did it give?
**A.** 15.92%

**Q.** What about the Inhibition (Escherichia coli) of the same molecule?
**A.** 5.77%

**Q.** What does the source list for `C[C@H]1[C@@H](OC(=O)CCC(=O)O)O[C@@H]2O[C@@]3(C)CC[C@H]4[C@H](C)CC[C@@H]1[C@@]24OO3`?
**A.** Inhibition (Staphylococcus aureus): -17.43%; Inhibition (Escherichia coli): 12.24%

**Q.** How did the Inhibition (Staphylococcus aureus) turn out when `Cl.O=C1c2c(O)ccc(O)c2C(=O)c2c(NCCNCCO)ccc(NCCNCCO)c21` was run?
**A.** -9.15%

**Q.** What about the Inhibition (Escherichia coli) of the same molecule?
**A.** 4.04%

**Q.** Which results are given for `Nc1nc(O)c2ncn(CCC(CO)CO)c2n1` [PENCICLOVIR]?
**A.** Inhibition (Staphylococcus aureus): 6.12%; Inhibition (Escherichia coli): 2.89%

**Q.** Which Inhibition (Staphylococcus aureus) does the source give for `CCCCC(=O)OC1(C(=O)CO)CCC2C3CCC4=CC(=O)CCC4(C)C3C(O)CC21C` (centres undefined) here?
**A.** 4.02%

**Q.** And the Inhibition (Escherichia coli)?
**A.** 3.22%

**Q.** `CCCCC1=NC2(CCCC2)C(=O)N1Cc1ccc(-c2ccccc2-c2nnn[nH]2)cc1` [IRBESARTAN] was tested. Which Inhibition (Staphylococcus aureus) did it give?
**A.** 6.34%

**Q.** And the Inhibition (Escherichia coli)?
**A.** -3.35%

**Q.** Which Inhibition (Staphylococcus aureus) does the source give for `CCC(=O)O[C@]1(C(=O)CCl)[C@@H](C)C[C@H]2[C@@H]3CCC4=CC(=O)C=C[C@]4(C)[C@@]3(F)[C@@H](O)C[C@@]21C` [CLOBETASOL PROPIONATE] here?
**A.** -12.08%

**Q.** And the Inhibition (Escherichia coli)?
**A.** -1.37%

**Q.** Which Inhibition (Staphylococcus aureus) does the source give for `C=C1/C(=C\C=C2/CCC[C@]3(C)[C@@H]([C@H](C)CCCC(C)(C)O)CC[C@@H]23)C[C@@H](O)C[C@@H]1O` [CALCITRIOL] here?
**A.** 3.12%

**Q.** And the Inhibition (Escherichia coli)?
**A.** 7.51%

**Q.** `O=C(O)c1cc(/N=N/c2ccc(S(=O)(=O)Nc3ccccn3)cc2)ccc1O` [SULFASALAZINE] was tested. Which Inhibition (Staphylococcus aureus) did it give?
**A.** -13.67%

**Q.** And the Inhibition (Escherichia coli)?
**A.** 7.84%

**Q.** Which results are given for `COc1cc(N)c(Cl)cc1C(=O)N[C@@H]1CCN(CCCOc2ccc(F)cc2)C[C@@H]1OC.O` [(R,S)-CISAPRIDE MONOHYDRATE]?
**A.** Inhibition (Staphylococcus aureus): 10.08%; Inhibition (Escherichia coli): 2.71%

**Q.** For `Cc1cccc(C)c1OCC(C)N.Cl` (centres undefined) [MEXILETINE HYDROCHLORIDE], which Inhibition (Staphylococcus aureus) is on record?
**A.** 13.57%

**Q.** What about the Inhibition (Escherichia coli) of the same molecule?
**A.** 3.59%

**Q.** `CCN(CC)CCNC(=O)c1cc(Cl)c(N)cc1OC.Cl` was tested. Which Inhibition (Staphylococcus aureus) did it give?
**A.** 7.88%

**Q.** And the Inhibition (Escherichia coli)?
**A.** -6.93%

**Q.** For `COc1ccc(-c2cc(=O)c3c(OC)c(OC)c(OC)c(OC)c3o2)cc1OC` [NOBILETIN], which Inhibition (Staphylococcus aureus) is on record?
**A.** 13.24%

**Q.** And the Inhibition (Escherichia coli)?
**A.** -1.7%

**Q.** Which Inhibition (Staphylococcus aureus) does the source give for `CSc1nc2cc(Cl)c(Oc3cccc(Cl)c3Cl)cc2[nH]1` [TRICLABENDAZOLE] here?
**A.** 7.06%

**Q.** What about the Inhibition (Escherichia coli) of the same molecule?
**A.** -5.3%

**Q.** What does the source list for `C[C@]12C[C@H](O)[C@H]3[C@@H](CCC4=CC(=O)CC[C@@]43C)[C@@H]1CC[C@@H]2C(=O)CO` [CORTICOSTERONE]?
**A.** Inhibition (Staphylococcus aureus): 12.8%; Inhibition (Escherichia coli): 2.35%

**Q.** Which results are given for `Cc1occc(=O)c1O` [MALTOL]?
**A.** Inhibition (Staphylococcus aureus): 14.12%; Inhibition (Escherichia coli): 4.13%

**Q.** Which Inhibition (Staphylococcus aureus) does the source give for `CCCCN1CCCC1CNC(=O)c1cc(C#N)c2ccccc2c1OC` (centres undefined) [NAFADOTRIDE] here?
**A.** 6.62%

**Q.** What about the Inhibition (Escherichia coli) of the same molecule?
**A.** 2.47%

**Q.** Which Inhibition (Staphylococcus aureus) does the source give for `CN(CCOc1ccc(NS(C)(=O)=O)cc1)CCc1ccc(NS(C)(=O)=O)cc1` [DOFETILIDE] here?
**A.** 11.97%

**Q.** And the Inhibition (Escherichia coli)?
**A.** 6.72%

**Q.** How did the Inhibition (Staphylococcus aureus) turn out when `CC1(C)O[C@@H]2C[C@H]3[C@@H]4CCC5=CC(=O)C=C[C@]5(C)[C@@]4(F)[C@@H](O)C[C@]3(C)[C@]2(C(=O)CO)O1` [TRIAMCINOLONE ACETONIDE] was run?
**A.** 7.65%

**Q.** What about the Inhibition (Escherichia coli) of the same molecule?
**A.** 3.69%

**Q.** `C#C[C@]1(O)CC[C@H]2[C@@H]3CCC4=CC(=O)CC[C@@H]4[C@H]3CC[C@@]21CC` [LEVONORGESTREL] was tested. Which Inhibition (Staphylococcus aureus) did it give?
**A.** 8.4%

**Q.** And the Inhibition (Escherichia coli)?
**A.** 3.88%

**Q.** How did the Inhibition (Staphylococcus aureus) turn out when `C#C[C@]1(O)CC[C@H]2[C@@H]3CCC4=Cc5oncc5C[C@]4(C)[C@H]3CC[C@@]21C` [DANAZOL] was run?
**A.** 2.21%

**Q.** And the Inhibition (Escherichia coli)?
**A.** -2.5%

**Q.** For `CC1(C)C[C@@H]1C(=O)N/C(=C\CCCCSC[C@H](N)C(=O)O)C(=O)[O-].[Na+]` [CILASTATIN SODIUM], which Inhibition (Staphylococcus aureus) is on record?
**A.** -4.51%

**Q.** And the Inhibition (Escherichia coli)?
**A.** -0.62%

**Q.** Which Inhibition (Staphylococcus aureus) does the source give for `Cl.NC1CCN(c2cccc(Cl)n2)CC1` here?
**A.** 8.14%

**Q.** And the Inhibition (Escherichia coli)?
**A.** 8.42%

**Q.** Which Inhibition (Staphylococcus aureus) does the source give for `Cn1ccnc1S` [METHIMAZOLE] here?
**A.** 17.02%

**Q.** And the Inhibition (Escherichia coli)?
**A.** 5.86%

**Q.** Which results are given for `Cc1cccc(C)c1NC(=O)C(C)N` (centres undefined) [TOCAINIDE]?
**A.** Inhibition (Staphylococcus aureus): 2.4%; Inhibition (Escherichia coli): 3.98%

**Q.** For `CC(C)(S)C(N)C(=O)O` (stereo not drawn) [DL-PENICILLAMINE], which Inhibition (Staphylococcus aureus) is on record?
**A.** 15.93%

**Q.** What about the Inhibition (Escherichia coli) of the same molecule?
**A.** -3.28%

**Q.** For `CN(C)CC/C=C1/c2ccccc2COc2ccc(CC(=O)O)cc21.Cl` [OLOPATADINE HYDROCHLORIDE], which Inhibition (Staphylococcus aureus) is on record?
**A.** -18.81%

**Q.** And the Inhibition (Escherichia coli)?
**A.** 1.13%
